Screening results: PubChem BioAssay, several laboratories
BaF3 parental – reduces parental Ba/F3 cell viability, JAK2V617F counter-screen | inhibition, % at 5.6 µM | AID 1486 | CellTiter-Glo ATP luminescence | 220,000 tested, 1.1% active;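 active = inhibition above a per-campaign cutoff, the mean inhibition of all tested compounds plus 3 SD, cut at about 27% in these data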;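 note: 0% = DMSO wells and 100% = JAK Inhibitor I control wells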
aSyn 5UTR inh – MLPCN primary screen, SNCA 5' untranslated region | 300,000 tested, 0.82% active | inhibition, % (tested at 7.5 µM) | alpha-synuclein 5'UTR reporter, inhibitor activity; in the data active = inhibition above about 60%;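 note: H4 neuroglioblastoma cells stably carrying SNCA 5'UTR luciferase fusion; 0% = DMSO wells and 100% = positive control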
IEC-6 tox – kills IEC-6 intestinal cells in KLF5 counter-screen; IEC-6 cytotoxicity, luminescence viability; inhibition, % at 5 µM; 290,000 tested, 0.78% active;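 note: 0% = plate median of test compound wells and 100% = cytotoxic reference compound wells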
APP 5UTR inh – APP translation inhibition; AID 1285; SH-SY5Y APP 5'UTR-luciferase reporter, luminescence; 190,000 tested, 0.82% active; inhibition, % at 2 µM;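 active = inhibition above a set limit, derived from the sample mean plus 3 SD, cut at about 45% in these data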
Ba/F3 V617F tox – reduce viability of Ba/F3 cells dependent on JAK2V617F; AID 1446; 220,000 tested, 1.1% active; inhibition, % at 5.6 µM; Ba/F3 EpoR-JAK2V617F viability, ATP luminescence;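 active = inhibition above the campaign mean plus 3 SD over all tested compounds, cut at about 24% in these data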;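 note: cytokine-independent growth of Ba/F3 cells driven by EpoR plus mutant JAK2; 0% = DMSO-treated cells and 100% = JAK inhibitor I control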
KLF5 inhibitor – inhibitors of KLF5 expression; AID 1700; DLD-1 KLF5 promoter-luciferase reporter, luminescence; 290,000 tested, 0.23% active; inhibition, % at 5 µM;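 active = inhibition above a per-plate limit of that plate's mean compound inhibition plus 3 SD, cut at about 60% in these data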;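 note: 0% = DMSO wells and 100% = LY294002 at 200 µM; higher means less KLF5 promoter-driven luciferase light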
IEC-6 tox confirm – confirmation of cytotoxic compounds in rat IEC-6 intestinal epithelial cells | shares compounds with IEC-6 tox | IEC-6 rat intestinal epithelial viability, luminescence | inhibition, % at 5 µM | 1,900 tested, 63% active | AID 1907;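 note: 0% = vehicle and 100% = reference cytotoxic drug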
An asterisk follows results filed as active; ? = inconclusive; . = no result shown. The list is not random: actives were taken first. Their share in the collection is about 2.2%. Cut-off read from the data, not from the text of the source, unless noted: active = inhibition above about 22%; inactive = the rest.

SMILES	BaF3 parental	aSyn 5UTR inh	IEC-6 tox	APP 5UTR inh	Ba/F3 V617F tox	KLF5 inhibitor	IEC-6 tox confirm
O=C(O)c1ccc(N/N=C/c2cccc(C(F)(F)F)c2)cc1	.	-99.1	31.6*	.	.	-137.6	36.5*
COc1ccc(C(=O)N/N=C(\c2ccccc2)c2ccccn2)cc1	68.5*	107.0*	28.5*	77.9*	73.8*	25.0	64.8*
O=C(Nc1ccc(Cl)cc1)Nc1ccon1	.	-129.1	29.2*	.	.	-19.3	8.9
O=C1c2ccccc2C(=O)c2[nH]c(=O)[nH]c21	.	93.0*	100.7*	.	.	47.1	97.8*
CC(=O)Nc1ccc(/C=N/Nc2nc3ccccc3[nH]2)cc1	-0.9	-101.2	-1.9	-20.0	6.0	-6.1	.
O=C(CNCc1ccccc1)Nc1ccc(Oc2ccccc2)cc1	51.8*	20.1	60.3*	-14.4	62.4*	31.7	6.0
CCOC(=O)c1[nH]c(C)c(C(=O)Nc2cc(OC)ccc2OC)c1C	75.1*	35.8	86.4*	91.1*	75.2*	59.8	61.0*
Cc1cnc(NC(=O)C2CC(=O)N(c3cccc(Cl)c3)C2)s1 (configuration not stated)	.	17.2	72.7*	.	.	59.1	33.0*
COc1ccccc1NC(=O)c1nc(S(=O)(=O)Cc2ccccc2)ncc1Cl	.	70.9*	100.5*	.	.	59.0	15.7
Nc1cccc(C(=O)OCC(=O)Nc2cccc3c2C(=O)c2ccccc2C3=O)c1	3.8	16.1	1.8	10.1	0.8	-23.7	.
Cc1noc(C)c1COc1cccc(C(=O)OCC(=O)N2CC(=O)Nc3ccccc32)c1	2.7	64.9*	79.0*	92.8*	4.1	17.2	43.2*
Nc1nc(Nc2ccccc2F)nc(N2CCCC2)c1[N+](=O)[O-]	.	-131.5	22.8*	.	.	-16.3	22.1*
S=c1nc[nH]c2nc[nH]c12	.	66.6*	82.9*	.	.	46.7	69.3*
O=[N+]([O-])c1cccc(C=Nc2cccc3ccccc23)c1O	.	1.8	31.6*	.	.	-38.6	12.2
COc1ccccc1-c1nnc2sc(-c3cnccn3)nn12	6.0	9.7	1.3	-0.1	2.5	-20.3	.
COc1ccc(-c2c[n+]3c(n2-c2ccc(C)cc2)CCCCC3)cc1	72.7*	0.6	28.6*	.	93.7*	-12.0	21.5
CC(=O)NC1=C(N(C)C2CCS(=O)(=O)C2)C(=O)c2ccccc2C1=O (configuration not stated)	10.2	10.2	0.3	1.8	1.5	-42.6	.
Cc1nnc(Nc2ccc(S(N)(=O)=O)cc2)c2ccccc12	.	-22.0	-3.0	.	.	-14.9	.
CCOc1ccc(N(C)S(=O)(=O)c2ccc(-c3cc(C)no3)s2)cc1	.	-58.7	56.9*	.	.	38.9	38.1*
CCN(CC)c1ccc2nc3ccccc3[n+](CC)c2c1	.	58.8	34.1*	.	.	20.5	33.5*
CCCc1nc(C)cc(N2CCN(c3ccccc3)CC2)n1	.	-15.0	0.2	.	.	-29.7	.
CC(=O)NC(CC(=O)NNC(=O)C(C)Oc1ccccc1F)c1ccccc1 (configuration not stated)	.	-4.5	.	.	.	.	.
Cc1c(Cl)cccc1-n1cnc(=O)c2ccccc21	.	12.8	.	.	.	.	.
NC(=O)c1oc2ccccc2c1NC(=O)c1ccc(F)cc1	-0.3	-18.8	4.8	3.6	-4.6	11.5	.
COc1ccc(-n2cc(-c3ccccc3)[nH]c2=S)c(OC)c1	.	-74.9	26.4*	.	.	3.2	3.7
SMILES	BaF3 parental	aSyn 5UTR inh	IEC-6 tox	APP 5UTR inh	Ba/F3 V617F tox	KLF5 inhibitor	IEC-6 tox confirm
COc1cc(C2c3cc4c(cc3C(OC3OC5COC(c6cccs6)OC5C(O)C3O)C3COC(=O)C23)OCO4)cc(OC)c1O (configuration not stated)	102.0*	81.7*	93.2*	.	98.4*	40.6	74.0*
Cc1cc(C(=O)N2CCN(C/C=C/c3ccccc3)CC2)cs1	2.7	15.9	45.3*	-16.4	0.2	1.7	-16.0
CC(C)(NC(=O)c1ccccc1)c1nc2ccccc2s1	.	-30.7	.	.	.	.	.
O=C(NNc1ccccc1F)c1ccccc1	-6.6	2.6	25.5*	.	10.5	-2.3	-8.5
COC(=O)C(NC(=O)c1ccco1)(Nc1cc(C)ccn1)C(F)(F)F (configuration not stated)	7.1	-4.9	52.0*	-1.7	5.6	-14.2	7.7
NNC(=O)c1cc2ccccc2[nH]1	2.6	55.0	31.5*	90.4*	2.8	33.5	-5.0
O=C(NC1CCCc2ccccc21)c1ccccc1 (configuration not stated)	5.8	14.9	-5.8	6.7	0.8	3.0	.
CC(=O)c1ccc(NC(=O)Cc2ccsc2)cc1	.	-78.7	2.6	.	.	-74.9	.
COc1ccc(C(=O)c2ccc(OC)c(N)c2)cc1N	80.6*	46.1	76.4*	90.8*	80.8*	38.4	61.0*
Cc1cnc(NC(=O)CC(C)c2ccccc2)s1 (configuration not stated)	.	-196.5	33.1*	.	.	28.2	23.3*
Cc1[nH]c2ccccc2c1/C=N/Nc1nncn1N	4.1	.	101.9*	-134.1	7.0	-27.1	-13.5
COc1cccc(NC(=O)COC(=O)CCCC2=NS(=O)(=O)c3ccccc3N2)c1	.	13.2	8.6	.	.	-10.9	.
O=C(CN1C(=O)NC2(CCCc3ccccc32)C1=O)N1CCCCC1 (configuration not stated)	.	7.7	.	.	.	.	.
O=C1C(Cl)=C(Nc2ccc(O)cc2)C(=O)c2ccccc21	59.1*	-59.2	102.2*	.	39.0*	47.8	56.1*
CCOc1ccc(CCNC(=O)c2nnc(CS(=O)(=O)c3ccccc3)o2)cc1OCC	.	-16.7	-5.0	.	.	-4.2	.
Cc1nn2c(NCc3ccccn3)cc(C(C)C)nc2c1-c1ccccc1	-2.2	31.9	-9.0	.	-1.4	7.4	.
CCN(c1ccccc1)S(=O)(=O)c1ccc(OC)c(NC(=O)CNCC(C)O)c1 (configuration not stated)	3.8	20.5	-3.8	-1.7	0.0	-12.4	.
C/C(=N/Nc1ccc([N+](=O)[O-])cc1)c1c[nH]c2ccccc12	.	-171.2	24.3*	.	.	-19.6	22.4*
Cc1cc(N)n2ncc(-c3ccc(Cl)cc3)c2n1	-1.9	-51.5	25.1*	-96.0	0.6	-21.0	26.0*
CC(=O)Nc1ccc(-c2sc(Nc3cccc4ccccc34)n[n+]2-c2ccccc2)cc1	.	12.9	4.5	.	.	-8.2	.
CC1(C)N=C(N)N=C(N)N1c1ccccc1	99.1*	99.1*	40.4*	6.1	95.8*	8.0	51.6*
Brc1ccccc1C1=Nn2c(nnc2-c2ccccc2)SC1	32.0*	?	27.3*	2.5	36.9*	-4.5	21.5
O=c1cc(-c2ccccc2)[nH]c2cc(Cl)ccc12	45.7*	104.3*	57.2*	94.7*	80.4*	60.9	57.8*
COc1ccc(-n2c(C)cc(C3=NNC(=NC4CC4)SC3)c2C)cc1	4.7	.	-5.9	-92.6	0.4	11.1	.
